Screening results (PubChem)
ALOX12 inhib – inhibitors of human 12-lipoxygenase (ALOX12). purified 12-hLO, xylenol orange hydroperoxide absorbance. AID 1452. Potency, µM (top dose mostly 57.1 µM), hits mostly inhibitors. 150,000 tested, 0.12% active. P18054; also: nearly all actives have a fitted effect of over 55% in size
Target sequence (P18054 whole entry, looked up): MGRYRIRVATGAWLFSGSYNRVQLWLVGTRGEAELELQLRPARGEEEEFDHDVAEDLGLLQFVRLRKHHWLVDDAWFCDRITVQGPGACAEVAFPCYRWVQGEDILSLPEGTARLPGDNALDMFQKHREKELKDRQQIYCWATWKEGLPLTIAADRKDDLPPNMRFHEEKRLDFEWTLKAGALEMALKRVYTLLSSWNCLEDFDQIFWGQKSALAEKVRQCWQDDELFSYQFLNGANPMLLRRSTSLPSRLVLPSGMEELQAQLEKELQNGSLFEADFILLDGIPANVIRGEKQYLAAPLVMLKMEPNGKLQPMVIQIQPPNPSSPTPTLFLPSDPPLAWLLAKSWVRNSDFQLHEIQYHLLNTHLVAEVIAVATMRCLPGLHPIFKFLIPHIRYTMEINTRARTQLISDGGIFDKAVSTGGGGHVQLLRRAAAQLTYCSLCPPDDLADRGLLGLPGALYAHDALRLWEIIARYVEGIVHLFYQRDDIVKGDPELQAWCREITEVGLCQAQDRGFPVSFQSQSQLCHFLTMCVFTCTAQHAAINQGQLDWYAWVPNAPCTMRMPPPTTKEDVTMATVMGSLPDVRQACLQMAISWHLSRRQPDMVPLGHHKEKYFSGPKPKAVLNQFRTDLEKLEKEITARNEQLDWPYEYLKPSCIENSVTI
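Lipoxygenase turnover measured by absorbance at 573 and 405 nm after Fe-XO development. Human 12hLO 150 nM, arachidonate 40 uM, pH 7.0 Hepes buffer with detergent; 15 min compound preincubation, 30 min reaction.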
PNC assembly inh – perinucleolar compartment assembly inhibition | PC3M PTB-GFP, PNC prevalence imaging, 16 h; hits give low values | activity change (PNC), negative = inhibition, % at 10 µM | 140,000 tested, 3.1% active;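 active = readout at or below -70, meaning at least 70% loss of cells showing the perinucleolar compartment, a nuclear body marking cancer cells; inconclusive = readout between -30 and a set limit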
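Compounds are pinned in duplicate onto adhered PC3M cells stably expressing GFP-tagged PTB and incubated 16 h at 37 C. Cells are then fixed, nuclei stained with Hoechst, and PNC-positive cells counted.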
ALOX15B inhib – blocks human 15-lipoxygenase 2 activity. 110,000 tested, 0.56% active. purified 15hLO-2, xylenol orange hydroperoxide absorbance. Potency, µM (highest dose often 57.1 µM), actives largely listed as inhibitors. O15296. AID 881; also: nearly all actives have a fitted effect of over 60% in size
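Screening format was qHTS against 50 nM purified 15hLO-2 in Hepes pH 7.5 with detergent. Activity follows hydroperoxide formation from 45 uM arachidonic acid, measured as 573:405 nm absorbance ratio of the ferric-xylenol orange complex.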
Numbers stand for hits; [ ] = another dose, or the depositor's remark. Only some compounds are listed: those with a hit (about 3.2% of all), similar ones and a draw of the others. Unless noted, calls follow the shape of the dose curve; as a rule, active = well fitted curve in the direction sought with a large enough effect; inconclusive = small, poorly fitted or top-dose-only effect, or another doubt; inactive = no such curve, though single readings can be large; an effect the other way counts as inactive or inconclusive.

CCn1c(-c2csc3ccccc23)n[nH]c1=S was read as ALOX12 inhib inactive and PNC assembly inh inconclusive.
`Cn1nc(OCC(N)=O)ccc1=O` gave ALOX12 inhib inactive and PNC assembly inh -100.0.
C=C1c2ccccc2O[C@H](C(=O)OCC)[C@@H]1CCC(C)C (tested in a mixture with another compound) was read as ALOX12 inhib inactive[0.00818 µM] and ALOX15B inhib inactive[0.0915 µM].
CCOC(=O)C1=C(N)OC2=C(C(=O)CCC2)C1c1ccc(C)s1 (stereo unspecified) was read as ALOX12 inhib inactive, PNC assembly inh -107.1 and ALOX15B inhib inactive.
Screening CCCCN(C)S(=O)(=O)c1ccc(C(=O)N=c2sc3cc(NC(C)=O)ccc3n2C)cc1 returned ALOX12 inhib inactive and PNC assembly inh -94.
Cc1ccc(/C=C/C(=O)N2CCN(c3cccc(C(F)(F)F)c3)CC2)cc1 was read as ALOX12 inhib inactive and PNC assembly inh inactive.
Cc1ccc(C)c(NS(=O)(=O)c2cc(C(=O)O)ccc2Cl)c1 was read as ALOX12 inhib inactive.
Cc1cc(C)nc(Sc2ccc(/C=C(\C#N)C(=O)Nc3ccccc3)o2)n1 was read as ALOX12 inhib inactive, PNC assembly inh inactive and ALOX15B inhib inactive.
COCCn1c(COc2ccc(OC)cc2)nc2ccccc21 was read as ALOX12 inhib inactive, PNC assembly inh inactive and ALOX15B inhib inactive.
Clc1ccccc1CN(Cc1ccco1)Cc1nnnn1C1CCCC1 was read as ALOX12 inhib inactive and PNC assembly inh inconclusive.
`COc1cccc(C2C(C#N)=C(N)N(c3ncn[nH]3)C3=C2C(=O)CCC3)c1` (stereo unspecified) gave ALOX12 inhib inactive and PNC assembly inh inconclusive.
O=C(COc1ccc(Cl)cc1)NCc1nnc2c3ccccc3c(-c3ccccc3)nn12 was read as ALOX12 inhib inactive and PNC assembly inh -108.5.
For Cc1ccc(CO)cc1 the results were ALOX12 inhib inactive and ALOX15B inhib inactive.
Screening COc1ccc(-c2nc3cnc(N(C)C)nc3n(C3CC3)c2=O)cc1 returned ALOX15B inhib inactive.
CCn1ncc(CNC(=O)c2cccc([N+](=O)[O-])c2)c1C was read as ALOX12 inhib inactive and PNC assembly inh -91.6.
Screening CCOC(=O)C(C)/C(C)=N/NC(N)=S (stereo unspecified) returned ALOX12 inhib inactive and PNC assembly inh inactive.
COc1cc(S(=O)(=O)N2CCC(c3nc4ccccc4s3)CC2)ccc1S(=O)(=O)N1CC(C)CC(C)C1 (stereo unspecified) was read as ALOX12 inhib inactive and PNC assembly inh inactive.
For Cc1cc(Cl)ccc1NC(=S)NCc1ccccc1Cl the results were ALOX12 inhib inconclusive and PNC assembly inh inactive.
Screening N#C/C(=C/c1ccc(N2CCCCC2)o1)C(=O)Nc1ccc(Cl)cc1 returned ALOX12 inhib inactive, PNC assembly inh -123.2 and ALOX15B inhib inactive.
CC(=O)Nc1nc(NC(=O)/C=C/c2ccccc2)n(-c2ccccc2)n1 was read as ALOX12 inhib inactive and PNC assembly inh inactive.
`Fc1ccccc1CSc1nc2ccccc2[nH]1` gave ALOX12 inhib inactive, PNC assembly inh inconclusive and ALOX15B inhib inactive.
For COc1cc([C@H](O)CO)ccc1O the results were ALOX12 inhib inactive and ALOX15B inhib inactive.
Cc1cc(O)c(C(C)(C)C)cc1Sc1cc(C(C)(C)C)c(O)cc1C was read as ALOX12 inhib inactive and ALOX15B inhib inactive.
CCNc1ncc2nc(C)c(=O)n(Cc3ccc(F)cc3)c2n1 was read as ALOX15B inhib inactive.
O=C(O)Cn1nc(-c2ccccc2)oc1=O was read as ALOX12 inhib inactive, PNC assembly inh inactive and ALOX15B inhib inactive.
For CCOC(=O)N1CCN(c2ncnc3c2[nH]c2ccc(F)cc23)CC1 the results were ALOX12 inhib inactive, PNC assembly inh inactive and ALOX15B inhib inactive.
Screening COc1ccc(S(=O)(=O)N(C)C)cc1NS(=O)(=O)c1ccc(F)c(F)c1F returned ALOX12 inhib inactive and PNC assembly inh inactive.
For CCC(=O)N1N=C(c2c(-c3ccccc3)c3cc(Cl)ccc3[nH]c2=O)CC1c1ccco1 (stereo unspecified) the results were ALOX12 inhib inactive and PNC assembly inh -81.9.
For CC(C)c1nc2sc3c(c2c(=O)o1)CCCC3 the results were ALOX12 inhib inactive, PNC assembly inh -94.2 and ALOX15B inhib inactive.
COc1ccc(-n2nnc3c(SCC(=O)c4ccccc4)ncnc32)cc1 was read as ALOX12 inhib inactive, PNC assembly inh inactive and ALOX15B inhib inactive.
For CCC(C)Oc1cccc(OCCCCN2C(=O)NC(C)(C)C2=O)c1 (stereo unspecified) the results were ALOX12 inhib inactive, PNC assembly inh -96 and ALOX15B inhib inactive.
Screening CC1CC1c1ccc(/C=C(\C#N)C(=O)Nc2ccccc2Cl)o1 (stereo unspecified) returned ALOX12 inhib inactive and PNC assembly inh inactive.
